A short description of assay [1]: Nuclear factor erythroid 2-related factor 2/antioxidant responsive element (Nrf2/ARE) small molecule agonists: qHTS cell viability counter screen in human keratinocytes (AID 1919968; active means well fitted curve in the direction sought with a large enough effect in the repeat runs; an effect the other way counts as inactive or inconclusive; further: nearly all actives have a fitted effect of over 55% in size). In outline: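 Seed 1,500 KeratinoSens cells per well, then incubate 5 h at 37 C/5% CO2. Add compounds in DMSO and incubate 23 h. Add CellTiter-Fluor, wait 1 h and read fluorescence.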
On the technique in general: In qHTS, concentration-response curves come from the screen itself.

A short description of assay [2]: Nuclear factor erythroid 2-related factor 2/antioxidant responsive element (Nrf2/ARE) small molecule agonists: luciferase reporter gene qHTS assay in human keratinocytes (AID 1919969). Further: nearly all actives have a fitted effect of over 35% in size. In general terms: A reporter such as luciferase makes a cellular process visible.
Assay [3] has as its target Gonadotropin-releasing hormone receptor (Homo sapiens) (UniProt P30968). The assay is described as follows: Human gonadotropin-releasing hormone receptor (GnRHR) small molecule agonists, calcium flux assay in GnRHR-HEK293 cells (AID 1920063). Further: nearly all actives have a fitted effect of over 35% in size. The method, boiled down: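 Cells: HEK293 stably expressing human GnRHR. Steps: overnight (18 h) culture, 1 h calcium dye loading at 37 C, compound addition, kinetic fluorescence read at 480/540 nm. Each compound tested at 15 concentrations in triplicate.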
On the technique in general: Calcium flux is commonly read through the fluorescence of an indicator in the cells.

The target of assay [4] is KiSS-1 receptor (Homo sapiens) (UniProt Q969F8). The assay is described as follows: Human kisspeptin (KISS1R) small molecule agonists, calcium flux assay in KISS1R-HEK293 cells (AID 1920064; active means well fitted curve in the direction sought with a large enough effect in the repeat runs; an effect the other way counts as inactive or inconclusive). The method, boiled down: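 Cells plated and incubated 18 h; dye added, 1 h at 37 C; compounds in DMSO pinned in; signal read at 480/540 nm every second for 3 min. Each compound tested at 15 concentrations in triplicate.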

Assay [5] is described as follows: G protein-coupled receptor (GPCR) small molecule agonists, calcium flux assay: HEK293 wild type cell line counter screen (AID 1920065). In outline: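 Counter-screen of the Tox21 10K library for non-specific calcium release: dye-loaded cells received compounds in DMSO and were monitored by kinetic fluorescence (480/540 nm, 3 min). Fifteen concentrations, run in triplicate.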

The nature of assay [6]: p53 small molecule agonists, cell-based qHTS assay with human liver microsomes (AID 1963577). The method, boiled down: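 p53RE-bla reporter cells were pre-incubated 5 h at 37 C, then treated with compounds plus human liver microsomes (0.5 mg/mL final) and NADPH (0.5 mg/mL final) for 16 h at 37 C. Beta-lactamase activity was read by LiveBLAzer fluorescence after 2 h at room temperature.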

The nature of assay [7]: p53 small molecule agonists, cell-based qHTS assay with rat liver microsomes (AID 1963578). The method, boiled down: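 p53RE-bla cells were exposed to compounds together with rat liver microsomes (0.5 mg/mL final) and NADPH (0.5 mg/mL final) for 16 h at 37 C, then read by LiveBLAzer beta-lactamase fluorescence after 2 h at room temperature.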
A short description of assay [8]: p53 small molecule agonists, cell-based qHTS assay with human liver microsomes: qHTS cell viability counter screen (AID 1963579). Further: nearly all actives have a fitted effect of over 45% in size. In outline:
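p53RE-bla cells (4,000/well) were pre-incubated 5 h at 37 C, then given compounds in DMSO plus human liver microsomes (0.5 mg/mL final) and NADPH (0.5 mg/mL final) for 16 h at 37 C. Viability was read by CellTiter-Glo luminescence.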

Assay [9] is described as follows: p53 small molecule agonists, cell-based qHTS assay with rat liver microsomes: qHTS cell viability counter screen (AID 1963580). Further: nearly all actives have a fitted effect of over 45% in size. In outline: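 HCT-116 p53RE-bla, 4,000 cells/well, 5 h pre-incubation; cpd + rat liver microsomes 0.5 mg/mL + NADPH 0.5 mg/mL (final); 16 h, 37 C; CellTiter-Glo, 30 min RT; luminescence.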
Assay [10] is described as follows: p53 small molecule agonists, cell-based qHTS assay: qHTS cell viability counter screen (AID 1963581). Further: nearly all actives have a fitted effect of over 45% in size. The method, boiled down:
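Cells: HCT-116 with p53 response element-driven beta-lactamase. Treatment: 16 h, 37 C, compounds in DMSO. Read: CellTiter-Glo luminescence after 30 min RT.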

Assay [11] is described as follows: p53 small molecule agonists, cell-based qHTS assay (AID 1963582; active means well fitted activation curve with a large enough effect in the signal ratio in the repeat runs, not every such curve was filed as active; the % refers to the signal ratio). In outline: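 Quantitative HTS in p53RE-bla cells: after a 5 h settling period, compounds delivered in DMSO were left on cells for 16 h at 37 C, and reporter induction was measured as fluorescence following 2 h substrate loading.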
Assay [12] addresses 5-hydroxytryptamine receptor 2A (Homo sapiens) (UniProt P28223). The assay is described as follows: 5-hydroxytryptamine receptor 2A (HTR2A) small molecule antagonists, cell-based qHTS assay (AID 1963586). Further: nearly all actives have a fitted effect of over 45% in size. In outline:
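Antagonist-mode intracellular calcium assay: DOI (4 nM) added after 5 min compound pre-incubation at room temperature to dye-loaded HTR2A-CHO cells. Fluorescence followed for 3 min, sampled every second.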

Assay [13] shares this target. The assay is described as follows: 5-hydroxytryptamine receptor 2A (HTR2A) small molecule agonists, cell-based qHTS assay (AID 1963587). Further: nearly all actives have a fitted effect of over 30% in size. The method, boiled down:
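Kinetic calcium-flux fluorescence (2 min, 1 sec intervals) after compound addition in agonist mode. HTR2A-CHO cells were cultured 18 h, then dye-loaded 1 h at 37 C.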

Assay [14] has as its target Muscarinic acetylcholine receptor M1 (Homo sapiens) (UniProt P11229). The assay is described as follows: Cholinergic receptor muscarinic 1 (CHRM1) small molecule antagonists, cell-based qHTS assay (AID 1963588). Further: nearly all actives have a fitted effect of over 40% in size. The method, boiled down: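 CHRM1-CHO calcium-flux assay, antagonist mode. Cells were seeded 18 h, dye-loaded 1 h at 37 C and given compound for 5 min at RT, then acetylcholine was added at 50nM. FDSS fluorescence was read 3 min; 15 concentrations, three runs.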

For assay [15] the target is unchanged. The assay is described as follows: Cholinergic receptor muscarinic 1 (CHRM1) small molecule agonists, cell-based qHTS assay (AID 1963589). Further: nearly all actives have a fitted effect of over 35% in size. In outline: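 Agonist-mode qHTS in CHO cells stably carrying human muscarinic M1. Intracellular calcium is tracked by fluorescence every second after compound transfer; each compound runs at 15 concentrations in three independent runs.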

Assay [16] is described as follows: cAMP Responsive Elements (CRE) small molecule agonists, cell-based qHTS assay (AID 1963590). The method, boiled down: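 Agonist mode qHTS in CRE-bla HEK 293T cells: compounds dosed from DMSO for 3 h at 37 C/5% CO2, followed by LiveBLAzer B/G FRET substrate for 2 h at room temperature.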
Assay [17] in a line: cAMP Responsive Elements (CRE) small molecule antagonists, cell-based qHTS assay (AID 1963591; active means well fitted inhibition curve with a large enough effect in the signal ratio in the repeat runs, not every such curve was filed as active; the % refers to the signal ratio). The method, boiled down: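 Antagonist mode: test compounds are co-incubated with the adenylyl cyclase activator NKH477 (0.25 uM final) on CRE-bla HEK293T cells for 3 h at 37 °C, followed by LiveBLAzer substrate loading.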
Assay [18] has as its target Beta-2 adrenergic receptor (Homo sapiens) (UniProt P07550). The assay is described as follows: Adrenergic beta2 receptor (ADRB2) small molecule antagonists, cell-based qHTS assay (AID 1963592). Further: nearly all actives have a fitted effect of over 50% in size. Further: potency means the concentration at half of the fitted maximal effect. The method, boiled down: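 Cells (CHO, stable ADRB2 overexpression) incubated 18-20hr at 37C; compounds added from DMSO; agonist mix (1nM isoproterenol, 100uM IBMX, 25uM Ro-20-1724) added; 0.5hr RT; d2-cAMP and anti-cAMP-cryptate added; 1hr RT; 665/615 nm read.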

The target in assay [19] is D(2) dopamine receptor (Homo sapiens) (UniProt P14416). The assay is described as follows: Dopamine D2 receptor (DRD2) small molecule agonists, cell-based qHTS assay (AID 1963594). Further: nearly all actives have a fitted effect of over 35% in size. The method, boiled down:
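cAMP accumulation in DRD2-HEK293 cells measured by HTRF after 1 h detection; compounds added 10 min before NKH477 (200nM […]) forskolin-analogue stimulation, 30 min at room temperature, with Ro20-1724 present at 0.1 mM final.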

For assay [20] the target is unchanged. The assay is described as follows: Dopamine D2 receptor (DRD2) small molecule antagonists, cell-based qHTS assay (AID 1963595; active means well fitted inhibition curve with a large enough effect in the signal ratio in the repeat runs, with a control signal flat; the % refers to the signal ratio). In outline:
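DRD2-HEK293; 0.1 mM Ro20-1724; cpd 10 min RT; NKH477 200 nM + quinpirole 12 nM, 30 min RT; HTRF cAMP (cAMP-d2/anti-cAMP cryptate), 665/620 nm ratio after 1 h.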

A number with no mark means an inactive call. Inconclusive results are not listed. Active and inactive are the calls of the source. Unless noted, the call rests on the fitted dose curve.

Sequence of Muscarinic acetylcholine receptor M1 (Homo sapiens) (P11229 whole entry, looked up): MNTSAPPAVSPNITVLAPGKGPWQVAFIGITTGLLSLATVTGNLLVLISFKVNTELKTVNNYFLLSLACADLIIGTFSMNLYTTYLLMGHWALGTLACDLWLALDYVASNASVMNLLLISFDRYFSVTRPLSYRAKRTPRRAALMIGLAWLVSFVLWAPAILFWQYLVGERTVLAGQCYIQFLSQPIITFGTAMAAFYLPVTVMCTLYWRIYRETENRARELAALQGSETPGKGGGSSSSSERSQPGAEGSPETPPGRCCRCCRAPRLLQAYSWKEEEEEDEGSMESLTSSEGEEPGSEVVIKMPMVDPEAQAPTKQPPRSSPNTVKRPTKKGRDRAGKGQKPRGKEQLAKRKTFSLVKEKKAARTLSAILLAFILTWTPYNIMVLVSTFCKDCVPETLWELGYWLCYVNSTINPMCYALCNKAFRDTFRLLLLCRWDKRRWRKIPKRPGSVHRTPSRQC
Sequence of Beta-2 adrenergic receptor (Homo sapiens) (P07550 whole entry, looked up): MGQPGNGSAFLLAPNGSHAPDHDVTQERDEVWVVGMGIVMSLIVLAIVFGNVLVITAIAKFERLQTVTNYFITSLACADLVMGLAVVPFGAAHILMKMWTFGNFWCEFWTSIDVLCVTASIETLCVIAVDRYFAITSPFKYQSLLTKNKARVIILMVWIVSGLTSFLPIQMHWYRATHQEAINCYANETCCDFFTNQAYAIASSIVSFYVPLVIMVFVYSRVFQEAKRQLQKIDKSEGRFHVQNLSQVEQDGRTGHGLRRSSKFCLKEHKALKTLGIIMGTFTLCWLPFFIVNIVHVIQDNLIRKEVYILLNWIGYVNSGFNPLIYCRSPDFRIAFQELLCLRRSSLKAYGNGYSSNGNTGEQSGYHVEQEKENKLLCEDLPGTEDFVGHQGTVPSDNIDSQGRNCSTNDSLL
Sequence of KiSS-1 receptor (Homo sapiens) (Q969F8 whole entry, looked up): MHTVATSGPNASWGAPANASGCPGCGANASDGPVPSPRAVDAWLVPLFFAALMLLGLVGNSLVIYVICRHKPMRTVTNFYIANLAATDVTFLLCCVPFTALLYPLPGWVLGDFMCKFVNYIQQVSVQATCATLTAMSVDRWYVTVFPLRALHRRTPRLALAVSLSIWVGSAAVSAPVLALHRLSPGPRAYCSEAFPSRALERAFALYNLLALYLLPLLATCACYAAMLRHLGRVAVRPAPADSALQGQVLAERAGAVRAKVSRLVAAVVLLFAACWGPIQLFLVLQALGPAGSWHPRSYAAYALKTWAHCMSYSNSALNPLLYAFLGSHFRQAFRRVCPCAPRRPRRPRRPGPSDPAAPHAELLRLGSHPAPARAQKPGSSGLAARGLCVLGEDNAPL
Sequence of D(2) dopamine receptor (Homo sapiens) (P14416 whole entry, looked up): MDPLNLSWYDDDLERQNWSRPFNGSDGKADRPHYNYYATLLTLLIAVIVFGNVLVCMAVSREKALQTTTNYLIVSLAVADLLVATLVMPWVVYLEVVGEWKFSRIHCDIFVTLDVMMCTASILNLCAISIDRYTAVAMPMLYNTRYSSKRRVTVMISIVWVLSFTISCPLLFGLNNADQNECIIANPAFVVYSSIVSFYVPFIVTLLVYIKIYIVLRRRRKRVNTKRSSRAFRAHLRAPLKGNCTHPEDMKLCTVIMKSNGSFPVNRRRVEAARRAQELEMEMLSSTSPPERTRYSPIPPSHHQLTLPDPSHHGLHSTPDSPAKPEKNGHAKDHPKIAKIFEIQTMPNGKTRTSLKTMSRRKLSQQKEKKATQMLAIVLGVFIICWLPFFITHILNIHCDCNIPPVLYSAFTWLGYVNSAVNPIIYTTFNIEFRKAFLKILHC
Sequence of 5-hydroxytryptamine receptor 2A (Homo sapiens) (P28223 whole entry, looked up): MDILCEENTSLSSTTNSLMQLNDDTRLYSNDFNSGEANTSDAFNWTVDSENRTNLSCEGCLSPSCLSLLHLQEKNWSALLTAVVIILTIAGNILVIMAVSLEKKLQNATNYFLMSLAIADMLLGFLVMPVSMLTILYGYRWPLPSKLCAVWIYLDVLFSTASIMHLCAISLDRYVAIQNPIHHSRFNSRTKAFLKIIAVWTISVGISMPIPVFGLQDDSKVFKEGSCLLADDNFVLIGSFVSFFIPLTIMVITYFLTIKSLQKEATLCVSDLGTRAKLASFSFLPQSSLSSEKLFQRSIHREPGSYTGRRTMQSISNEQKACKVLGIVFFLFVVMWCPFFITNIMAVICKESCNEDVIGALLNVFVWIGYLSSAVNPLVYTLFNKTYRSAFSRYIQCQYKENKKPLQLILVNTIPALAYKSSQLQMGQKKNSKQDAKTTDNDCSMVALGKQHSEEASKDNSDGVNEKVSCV
Sequence of Gonadotropin-releasing hormone receptor (Homo sapiens) (P30968 whole entry, looked up): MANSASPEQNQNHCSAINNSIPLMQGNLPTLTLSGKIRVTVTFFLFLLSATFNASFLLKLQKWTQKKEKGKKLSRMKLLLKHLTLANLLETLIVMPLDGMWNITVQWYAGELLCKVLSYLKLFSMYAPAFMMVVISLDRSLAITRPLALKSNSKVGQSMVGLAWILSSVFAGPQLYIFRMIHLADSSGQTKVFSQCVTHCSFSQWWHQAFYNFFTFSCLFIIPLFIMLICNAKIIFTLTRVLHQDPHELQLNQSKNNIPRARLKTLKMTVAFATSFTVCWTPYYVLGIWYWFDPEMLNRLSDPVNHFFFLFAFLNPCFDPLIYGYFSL

With `CCCCCO`, the Potency result in [1], in assay [2], in assay [3], in [6], in [7] and in assay [8] was “inactive” each time. Further, the Potency result in [9], in assay [10], in [11], in assay [12], in [13] and in [14] was “inactive” each time. The Potency entry in assay [15], in [16], in assay [17], in assay [18], in assay [19] and in assay [20] was “inactive” in each case. The result in [4] and in [5] was inactive.

With `O=c1cc[nH]cc1`, the Potency result in assay [1], in assay [2], in [3], in [6], in assay [7] and in [8] was “inactive” in each case. For the same compound, the Potency result in [9], in [10], in assay [11], in assay [12], in [13] and in assay [14] was “inactive” in each case. For the same compound, the Potency entry in [15], in [16], in assay [17], in [18], in assay [19] and in assay [20] was “inactive” each time. The result in assay [4] and in assay [5] was inactive.

As for `c1ccc(CCCc2ccccn2)cc1`, the Potency entry in [1], in assay [2], in assay [3], in assay [6], in [7] and in [8] was “inactive” throughout. In addition, the Potency result in [9], in assay [10], in assay [11], in [12], in assay [13] and in assay [14] was “inactive” in each case. Further, the Potency entry in assay [15], in [16], in assay [17], in assay [18], in [19] and in assay [20] was “inactive” in each case. Besides, the result in assay [4] and in assay [5] was inactive.

With `O=C(O)c1cccc(C(=O)O)n1`, the Potency result in assay [1], in [2], in [3], in [6], in assay [7] and in assay [8] was “inactive” throughout. The Potency entry in assay [9], in assay [10], in assay [11], in [12], in [13] and in assay [14] was “inactive” throughout. Moreover, the Potency entry in [15], in assay [16], in assay [17] and in assay [18] was “inactive” each time. For the same compound, the result in [4] and in [5] was inactive.

Take `CC(C)[N+](C)(C)CC(O)COc1cccc2ccccc12` (configuration not stated): the Potency result in [1], in [2], in assay [3], in assay [6], in [7] and in [8] was “inactive” each time. Moreover, the Potency entry in [9], in assay [10], in assay [11], in assay [12], in assay [13] and in [14] was “inactive” throughout. The Potency entry in assay [15], in assay [16], in assay [17], in [19] and in assay [20] was “inactive” throughout. Moreover, the result in assay [4] and in assay [5] was inactive. Besides, in assay [18], the Potency is 15 µM (active).

Turning to `C=C(C)c1ccccc1`, the Potency result in [1], in assay [2], in assay [3], in [6], in assay [7] and in [8] was “inactive” each time. For the same compound, the Potency result in [9], in [10], in assay [11], in assay [12], in [13] and in assay [14] was “inactive” throughout. The Potency result in assay [15], in assay [16], in assay [17], in [18] and in assay [19] was “inactive” throughout. Besides, the outcome in assay [4] and in assay [5] was inactive.

As for `CC(C)(C)C(=O)O`, the Potency entry in [1], in [2], in assay [3], in assay [6], in [7] and in [8] was “inactive” throughout. The Potency result in assay [9], in [10], in assay [11], in [12], in [13] and in assay [14] was “inactive” in each case. For the same compound, the Potency result in assay [15], in assay [16], in [17], in assay [18], in [19] and in assay [20] was “inactive” each time. In addition, the result in assay [4] and in assay [5] was inactive.

Source of the values: PubChem BioAssay (Tox21).
